Assay outcomes as filed in PubChem.
HepG2 tox: qHTS for Inhibitors of TGF-b: Cytotox Counterscreen; actives 0.76% (n = 410,000); HepG2 CAGA-GFP viability, ATP luminescence, 18 h; Potency, µM (series often up to 46.1 µM), for inactives: at the highest dose activity change, negative = cytotoxicity, actives largely listed as cytotoxic; also: potency is read from the fitted curve at half-maximal effect
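CellTiter-Glo luminescence gave cytotoxicity after 18 hours at 37 degrees C. The cells were HepG2 CAGA-GFP in 1% FBS DMEM, stimulated with 500 pg/mL TGF-beta after compound addition. %Activity was normalised to no-cell wells (complete cell-killing) and DMSO (no toxicity), and curves were fitted and classified.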
DT40 TDP1 CPT: qHTS for Inhibitors of human tyrosyl-DNA phosphodiesterase 1 (TDP1): qHTS in cells in presence of CPT; Potency, µM (highest dose often 46.2 µM), inactives show top-dose activity change, negative = growth inhibition, most hits filed as inhibitors; chicken DT40 Tdp1-/-;hTDP1 cells + 20 nM CPT, ATP luminescence, 48 h; actives 12% (n = 420,000); AID 686979, 2013; also: potency is read from the fitted curve at half-maximal effect; % is scaled to controls: 0 for no effect and ±100 for the full control effect; nearly all actives have a fitted effect of over 55% in size
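Chicken DT40 Tdp1-/- cells stably complemented with human TDP1 were seeded at 400 cells/well in medium containing 20 nM camptothecin, exposed to pin-transferred compounds, and grown at 37 °C for at least 48 hr. Viability was read as ATP luminescence.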
TDP1 inh: qHTS Assay for Inhibitors of Tyrosyl-DNA Phosphodiesterase (TDP1); Tyrosyl-DNA phosphodiesterase 1 (Homo sapiens), Q9NUW8; recombinant TDP1, AlphaScreen DNA substrate cleavage; Potency, µM (highest dose often 130 µM), for the others: at the top dose activity change, negative = inhibition, usual class: inhibitors; actives 0.28% (n = 350,000); also: potency is read from the fitted curve at half-maximal effect; % is scaled to controls: 0 for no effect and ±100 for the full control effect; nearly all actives have a fitted effect of over 40% in size
Target sequence (Q9NUW8 whole entry, looked up): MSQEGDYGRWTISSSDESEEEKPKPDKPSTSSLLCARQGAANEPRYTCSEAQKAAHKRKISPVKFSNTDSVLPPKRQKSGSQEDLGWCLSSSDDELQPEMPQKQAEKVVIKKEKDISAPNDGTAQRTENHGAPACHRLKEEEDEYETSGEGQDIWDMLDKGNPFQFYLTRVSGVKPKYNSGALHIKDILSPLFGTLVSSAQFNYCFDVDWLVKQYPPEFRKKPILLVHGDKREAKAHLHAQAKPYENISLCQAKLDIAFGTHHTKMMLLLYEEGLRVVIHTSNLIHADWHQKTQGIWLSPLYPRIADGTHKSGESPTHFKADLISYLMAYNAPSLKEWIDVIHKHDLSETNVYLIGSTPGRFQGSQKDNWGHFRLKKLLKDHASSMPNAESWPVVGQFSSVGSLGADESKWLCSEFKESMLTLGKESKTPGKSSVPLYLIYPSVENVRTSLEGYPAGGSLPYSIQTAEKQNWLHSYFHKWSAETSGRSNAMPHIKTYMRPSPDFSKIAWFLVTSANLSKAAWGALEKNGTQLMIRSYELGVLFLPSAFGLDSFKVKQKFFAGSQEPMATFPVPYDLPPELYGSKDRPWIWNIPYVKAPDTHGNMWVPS
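Compounds were preincubated with Tdp1 (1 nM final) for 15 min at room temperature before substrate (15 nM final) started a 5 min reaction; beads (10 ug/ml final) were then added for 10 min before AlphaScreen detection.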
DT40 TDP1 no CPT: qHTS for Inhibitors of human tyrosyl-DNA phosphodiesterase 1 (TDP1): qHTS in cells in absence of CPT. AID 686978, 2013. actives 15% (n = 420,000). Potency, µM (top dose mostly 46.2 µM), without a hit: top-dose activity change, negative = growth inhibition, usual class: inhibitors. DT40 Tdp1-/- hTDP1 cells, no CPT, ATP luminescence, 48 h; also: potency is read from the fitted curve at half-maximal effect; % is scaled to controls: 0 for no effect and ±100 for the full control effect; nearly all actives have a fitted effect of over 55% in size
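DT40 Tdp1-/-;hTDP1 cells, no CPT (DMSO vehicle only), 400 cells/well; compounds pin-transferred; ≥48 hr, 37 °C; CellTiter-Glo 30 min RT dark, luminescence read.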
TGFb inhibitor: qHTS for Inhibitors of TGF-b | HepG2 CAGA-GFP TGF-b/SMAD3 reporter, GFP fluorescence, 18 h; TGF-beta stimulated, 500 pg/mL final | Potency, µM (highest dose often 46.1 µM), for the others: at the highest dose activity, negative = inhibition, hits mostly inhibitors | actives 1.2% (n = 410,000) | AID 588855, 2011; also: potency is read from the fitted curve at half-maximal effect; % is scaled to controls: 0 for no effect and ±100 for the full control effect; nearly all actives have a fitted effect of over 65% in size
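Cell-based qHTS in HEPG2 carrying a CAGA-GFP Smad reporter; compounds added before 500 pg/mL final TGF-beta, 18 h incubation at 37 degrees C, GFP fluorescence quantified per cell by imaging cytometry.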
IL1B secr inh: qHTS for Inhibitors of Inflammasome Signaling: IL-1-beta AlphaLISA Primary Screen; THP-1 LPS/ATP IL-1B secretion, AlphaLISA, 16 h; active compounds read low; activity change, % at 57.5 µM; actives 4.7% (n = 360,000); AID 743279, 2014; in the data active = activity change below about -50%; inconclusive = mostly about -30% to -49%; also: % is scaled to controls: 0 for no effect and ±100 for the full control effect
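Secreted IL-1B measured by AlphaLISA bead assay after 16 h compound exposure of THP-1 cells; compounds (final up to 57.5 uM) added 1 h before LPS (250 ng/mL) and ATP (1.25 mM) stimulation; lower signal means less secretion.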
* = called active by the depositor; ! = a repeat was not active. Sampled rows, rich in hits. Any-hit rate of the full collection: about 19%. Unless noted, calls follow the shape of the dose curve; as a rule, active = well fitted curve in the direction sought with a large enough effect; inconclusive = small, poorly fitted or top-dose-only effect, or another doubt; inactive = no such curve, though single readings can be large; an effect the other way counts as inactive or inconclusive.

How did COc1ccc(CCSc2nnc(C3CCCCC3)n2N)cc1 do in these assays?
HepG2 tox: -1%; DT40 TDP1 CPT: inconclusive; TDP1 inh: 2%; DT40 TDP1 no CPT: 12µM*; TGFb inhibitor: 12%; IL1B secr inh: -7

Results for CCOC(=O)c1sc2nc(-c3ccccc3)ccc2c1N ?
HepG2 tox: -1%; DT40 TDP1 CPT: -7%; TDP1 inh: 0%; DT40 TDP1 no CPT: 1%; TGFb inhibitor: 2%; IL1B secr inh: -3

Results for COc1ccc(/C=C(\C#N)c2cc(OC)c(OC)cc2[N+](=O)[O-])cc1 ?
HepG2 tox: 10%; DT40 TDP1 CPT: -23%; DT40 TDP1 no CPT: -23%; TGFb inhibitor: 10%; IL1B secr inh: 23

How did CC(C)C(=O)NC(=S)Nc1ccc(S(=O)(=O)Nc2ccccc2)cc1 do in these assays?
HepG2 tox: -7%; DT40 TDP1 CPT: -18%; TDP1 inh: 8%; DT40 TDP1 no CPT: -29%; TGFb inhibitor: inconclusive; IL1B secr inh: 1

How did CCCN(CC(=O)Nc1ccccc1C)C(=O)c1ccc(=O)n(Cc2ccccc2)n1 do in these assays?
HepG2 tox: 6%; DT40 TDP1 CPT: 7%; TDP1 inh: 4%; DT40 TDP1 no CPT: -8%; TGFb inhibitor: 23%; IL1B secr inh: -87*

What do the screens show for `CCCCCCc1cc2cc(/C(N)=N/NC(=O)c3ccncc3)c(=O)oc2cc1O`?
HepG2 tox: -10%; DT40 TDP1 CPT: inconclusive; TDP1 inh: -4%; DT40 TDP1 no CPT: 12µM*; TGFb inhibitor: 13%; IL1B secr inh: -9

How did CC1(C)CC(Nc2ccc(Nc3ccccc3)cc2)CC(C)(C)N1 do in these assays?
HepG2 tox: -30%; DT40 TDP1 CPT: 16µM*; TDP1 inh: 9%; DT40 TDP1 no CPT: 4.6µM*; TGFb inhibitor: -29%; IL1B secr inh: -81*

Results for CCC1CN(C(=O)Nc2cc(OC)cc(OC)c2)c2ccccc2S1 (stereo not drawn) ?
HepG2 tox: -34%; DT40 TDP1 CPT: inconclusive; TDP1 inh: 6%; DT40 TDP1 no CPT: inconclusive; TGFb inhibitor: inconclusive

Results for CCCC(=O)O[C@]1(C(=O)COC(C)=O)CC[C@H]2[C@@H]3C[C@H](F)C4=CC(=O)C=C[C@]4(C)[C@@]3(F)[C@@H](O)C[C@@]21C ?
HepG2 tox: 4%; DT40 TDP1 CPT: 24µM*!; TDP1 inh: 6%; DT40 TDP1 no CPT: inconclusive; TGFb inhibitor: 23%; IL1B secr inh: -75*

What do the screens show for `CCOC(=O)c1scc(-c2ccc(C)cc2)c1S(=O)(=O)Nc1cc(Cl)ccc1OC`?
HepG2 tox: 5%; DT40 TDP1 CPT: 5.8µM*; TDP1 inh: 5%; DT40 TDP1 no CPT: 3.3µM*; TGFb inhibitor: -16%

What do the screens show for `O=c1c(Cl)c(N2CCCCC2)cnn1-c1nc2ccccc2[nH]1`?
HepG2 tox: -41%; DT40 TDP1 CPT: inconclusive; TDP1 inh: 4%; DT40 TDP1 no CPT: 21µM*; TGFb inhibitor: -1%; IL1B secr inh: -15

Results for Cc1ccc2c(c1)N(C(=O)N1CCC(C(=O)NCc3ccco3)CC1)CC(C)O2 (stereo not drawn) ?
HepG2 tox: -19%; DT40 TDP1 CPT: inconclusive; TDP1 inh: -9%; DT40 TDP1 no CPT: inconclusive; TGFb inhibitor: -25%

Results for O=C(Cn1c(=O)n(CCc2c[nH]c3ccccc23)c(=O)c2cccnc21)Nc1ccccc1F ?
HepG2 tox: -5%; DT40 TDP1 CPT: 15µM*; TDP1 inh: 8%; DT40 TDP1 no CPT: 23µM*; TGFb inhibitor: -8%; IL1B secr inh: -7

Results for CCCCCN1C(C(=O)c2ccccc2)=C(OC(=O)CC)c2ccccc2S1(=O)=O ?
HepG2 tox: 11µM*; DT40 TDP1 CPT: 4.6µM*; TDP1 inh: 7%; DT40 TDP1 no CPT: 5.2µM*; TGFb inhibitor: inconclusive

Results for CC(C)Cc1nc(SCc2cccnc2)c2c(=O)n(C)c(=O)n(C)c2n1 ?
HepG2 tox: -15%; DT40 TDP1 CPT: 18µM*; TDP1 inh: 5%; DT40 TDP1 no CPT: inconclusive; TGFb inhibitor: -19%; IL1B secr inh: -16

How did Cc1cc(C)n(CC(=O)NNC(=O)CC(C)c2ccccc2)n1 (stereo not drawn) do in these assays?
HepG2 tox: 0%; DT40 TDP1 CPT: -6%; TDP1 inh: -1%; DT40 TDP1 no CPT: -12%; TGFb inhibitor: -6%; IL1B secr inh: -6

Results for CCc1sc(C(=O)Nc2ccc(NC(C)=O)cc2)cc1C ?
HepG2 tox: 3%; DT40 TDP1 CPT: 0%; TDP1 inh: -4%; DT40 TDP1 no CPT: -19%; TGFb inhibitor: -13%; IL1B secr inh: inconclusive

What do the screens show for `CCOC(=O)N1CCN(C(=O)CSc2nnc(-c3cc(OC)cc(OC)c3)o2)CC1`?
HepG2 tox: 11%; DT40 TDP1 CPT: -7%; TDP1 inh: -1%; DT40 TDP1 no CPT: inconclusive; TGFb inhibitor: 0%; IL1B secr inh: -8

How did CC(=O)Nc1ccc(S(=O)(=O)NC2=C(N3CCN(c4ccc(F)cc4)CC3)C(=O)c3ccccc3C2=O)cc1 do in these assays?
HepG2 tox: -96%; DT40 TDP1 CPT: 10µM*; TDP1 inh: 15%; DT40 TDP1 no CPT: 16µM*; TGFb inhibitor: 11µM*; IL1B secr inh: -7

How did Cc1nc(NC(=O)CSc2nnc(-c3ccccc3)c(-c3ccccc3)n2)c(Cl)cc1Cl do in these assays?
HepG2 tox: -26%; DT40 TDP1 CPT: 23µM*; TDP1 inh: 3%; DT40 TDP1 no CPT: 26µM*; TGFb inhibitor: -17%; IL1B secr inh: 5

What do the screens show for `Cn1c(CC(=O)Nc2ccc(F)cc2)c(Sc2ccccc2)c2ccccc21`?
HepG2 tox: -8%; DT40 TDP1 CPT: inconclusive; TDP1 inh: -1%; DT40 TDP1 no CPT: -16%; TGFb inhibitor: 1%; IL1B secr inh: 30

How did Cc1ccccc1NC(=S)NCc1ccc(Cl)cc1 do in these assays?
HepG2 tox: 29%; DT40 TDP1 CPT: inconclusive; TDP1 inh: 8%; DT40 TDP1 no CPT: 15µM*; TGFb inhibitor: -22%; IL1B secr inh: -9

Results for CCN(Cc1nc(-c2ccc(Cl)cc2)no1)CC1CCCO1 (stereo not drawn) ?
HepG2 tox: -27%; DT40 TDP1 CPT: -19%; TDP1 inh: 0%; DT40 TDP1 no CPT: inconclusive; TGFb inhibitor: -13%; IL1B secr inh: -14
